Test results reported in ChEMBL document CHEMBL3433997, “St. Jude Leishmania screening dataset” (2016).

Key:
Type in all cases: functional
[1] = biological target: Solute carrier family 2, facilitated glucose transporter member 1 (Homo sapiens) (UniProt P11166); test: ST_JUDE_LEISH: Cytotoxicity at 2uM final concentration against transgenic Leishmania Mexicana promastigotes LmGLUT1 that are glucose transport deficient and complemented with the human glucose transporter GLUT1. Activity is measured by DNA content using SYBR green in vitro
Chain of Solute carrier family 2, facilitated glucose transporter member 1 (Homo sapiens) (P11166 whole entry): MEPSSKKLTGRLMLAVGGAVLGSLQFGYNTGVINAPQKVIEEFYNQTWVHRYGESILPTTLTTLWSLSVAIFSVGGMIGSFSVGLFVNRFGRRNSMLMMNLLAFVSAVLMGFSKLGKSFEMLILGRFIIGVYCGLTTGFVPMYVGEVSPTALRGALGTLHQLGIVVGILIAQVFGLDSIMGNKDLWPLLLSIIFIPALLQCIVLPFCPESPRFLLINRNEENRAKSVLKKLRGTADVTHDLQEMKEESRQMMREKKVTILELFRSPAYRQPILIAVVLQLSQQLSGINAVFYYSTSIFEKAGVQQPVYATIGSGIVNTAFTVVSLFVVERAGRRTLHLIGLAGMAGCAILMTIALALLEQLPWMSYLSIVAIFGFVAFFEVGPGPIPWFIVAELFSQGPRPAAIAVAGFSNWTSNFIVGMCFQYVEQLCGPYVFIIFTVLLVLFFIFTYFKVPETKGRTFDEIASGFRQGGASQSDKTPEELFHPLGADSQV

[2] = biological target: Hexose transporter 1 (Plasmodium falciparum) (UniProt O97467); test: ST_JUDE_LEISH: Cytotoxicity at 2uM final concentration against transgenic Leishmania Mexicana promastigotes LmPfHT that are glucose transport deficient and complemented with the Plasmodium falciparum hexose transporter. Activity is measured by DNA content using SYBR green in vitro
[3] = biological target: Glucose transporter (Leishmania mexicana) (UniProt O61059); test: ST_JUDE_LEISH: Cytotoxicity at 2uM final concentration against transgenic Leishmania Mexicana promastigotes LmGT2 that are glucose transport deficient and complemented with the L. Mexicana glucose transporter 2. Activity is measured by DNA content using SYBR green in vitro

Which inhibition [1] does the source give for `COc1cccc(C(=O)NCc2cccs2)c1Oc1ccccc1` here?
The inhibition was 13.2%.

And the inhibition [2]?
Its inhibition is 12.2%.

And the inhibition [3]?
Its inhibition is 11%.

How did the inhibition [1] turn out when `COC(=O)c1c(NC(=O)c2cccc(C(F)(F)F)c2)sc2c1CCN(Cc1ccccc1)C2` was run?
Its inhibition is 1.14%.

And the inhibition [2]?
Its inhibition is 5%.

What about the inhibition [3] of the same compound?
Its inhibition is -1.31%.

What does the source list for `COc1ccc(Cc2c(C)nc3nc(N)nc(N)c3c2C)cc1`?
inhibition [1]: 39%; inhibition [2]: 38.2%; inhibition [3]: 34.5%

Which inhibition [1] does the source give for `COc1nc2c(N3CCN(CCNCc4ccc5c(n4)NC(=O)CO5)CC3)ccnc2cc1F` here?
The inhibition was 4.21%.

And the inhibition [2]?
Its inhibition is 2.44%.

And the inhibition [3]?
Its inhibition is 0.39%.

For `CCc1ccc(O)c(-c2cc(C(=O)Nc3ccc(OC)c(Cl)c3)[nH]n2)c1`, which inhibition [1] is on record?
The inhibition was 0.23%.

And the inhibition [2]?
The inhibition was 0.3%.

And the inhibition [3]?
The inhibition was -7%.

`Cc1ccc(NC(=O)NC2CCN(c3ccnc4cc(Cl)ccc34)C2)cc1` (stereo not given) was tested. Which inhibition [1] did it give?
The inhibition was 0.94%.

And the inhibition [2]?
The inhibition was 4.46%.

What about the inhibition [3] of the same compound?
The inhibition was 2.34%.

How did the inhibition [1] turn out when `CC1(C)N=C(N)N=C(N)C1c1ccc(Cl)cc1` (stereo not given) was run?
The inhibition was 4.19%.

What about the inhibition [2] of the same compound?
Its inhibition is 5.72%.

What about the inhibition [3] of the same compound?
The inhibition was 3.51%.

Which results are given for `CC(C)N(CCOc1ccc2c(c1)N(C(=O)Nc1ccc(Cl)c(Cl)c1)CC2)C(C)C`?
inhibition [1]: -0.91%; inhibition [2]: 0.27%; inhibition [3]: -4.18%

With `CCCNCCc1ccc(NS(=O)(=O)c2cccc(-c3ccc(Cl)cc3)c2)cc1` as the compound, how does the inhibition [1] read?
Its inhibition is 1.93%.

What about the inhibition [2] of the same compound?
The inhibition was 0.61%.

What about the inhibition [3] of the same compound?
The inhibition was 1.01%.

Which results are given for `CCOc1cc2ccccc2cc1CNCCCCCCNCc1cc2ccccc2cc1OCC`?
inhibition [1]: 5.01%; inhibition [2]: 7.4%; inhibition [3]: 0.64%

For `CC(C)Oc1ccc2ccccc2c1CNCCCCCCNCc1c(OC(C)C)ccc2ccccc12`, which inhibition [1] is on record?
The inhibition was 31.1%.

And the inhibition [2]?
Its inhibition is -0.9%.

What about the inhibition [3] of the same compound?
The inhibition was 50.6%.

For `CCOC(=O)C1=C(C)NC(Cn2ccnc2)=C(C(=O)OCC)C1c1ccc(C(C)(C)C)cc1` (stereo not given), which inhibition [1] is on record?
Its inhibition is 2.7%.

What about the inhibition [2] of the same compound?
Its inhibition is 2.73%.

What about the inhibition [3] of the same compound?
The inhibition was 2.07%.

For `N#Cc1cccc(C(=O)Nc2cccc(-c3ccc(C(=O)NCCCN4CCOCC4)cc3)c2)c1`, which inhibition [1] is on record?
Its inhibition is 6.85%.

And the inhibition [2]?
The inhibition was 5.61%.

And the inhibition [3]?
The inhibition was 5.11%.

With `COc1ccc(CNC2CCN(C)CC2)cc1-c1ccc(S(=O)(=O)NCCc2ccccn2)cc1` as the compound, how does the inhibition [1] read?
Its inhibition is -0.85%.

And the inhibition [2]?
Its inhibition is 0.85%.

And the inhibition [3]?
The inhibition was -0.1%.

Which inhibition [1] does the source give for `Clc1ccc(CNc2ccnc(NCc3ccc4c(c3)OCCCO4)n2)c(Cl)c1` here?
Its inhibition is 4.44%.

What about the inhibition [2] of the same compound?
Its inhibition is 5.76%.

And the inhibition [3]?
Its inhibition is 3.69%.
